# Only some compounds are listed: those with a hit (about 3.1% of all), similar ones and a draw of the others.
# HIF act: HIF pathway transcriptional activators, primary screen, cell-based, U2OS HRE-luciferase, luminescence | U2OS HRE-luciferase reporter; normalized: DMSO 0%, desferrioxamine 100% | activation, % at 7.5 µM (by protocol) | actives 0.32% (n = 300,000) | AID 1910, 2009;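 active means mean activation of at least 10% of the iron chelator positive control signal, with at least half of replicates also reaching 10%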
# HSP90 inh: HSP90 inhibitors, primary screen, cell lysate, luminescence; Heat shock protein HSP 90 (rabbit reticulocyte lysate; luciferase refolding); Rabbit reticulocyte lysate, luciferase refolding luminescence, 3 h; inhibition, % at 5.6 µM; actives 0.91% (n = 290,000); AID 1789, 2009;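 active means inhibition above the screen-wide mean plus 3 SD, computed separately per campaign, cut at about 16% in these data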;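 further: inhibitors lower the luminescence because luciferase stays unfolded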
# HSF1 activator: HSF-1 activators, primary screen, NIH3T3-HGL cells, MG132 stress, luminescence, single point. NIH3T3-HGL HSF-1 luciferase reporter, 8 h; 100% = twice DMSO control signal. activation, % at 9 µM. actives 1.7% (n = 300,000). AID 504408, 2011;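 active means mean replicate activation of at least 50% with a set share of replicates each reaching 50%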
# HSF1 inh: HSF1 inhibitors in luciferase reporter cells, primary screen, cell-based, NIH3T3, luminescence; NIH3T3-HGL HSE-luciferase, MG132-induced, luminescence 8 h; hits give low values; activity change, negative = inhibition, % at 7.5 µM (by protocol); actives 0.77% (n = 300,000);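 active means more than half of replicate wells show activity change below -50%, luminescence cut by over half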;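 further: luciferase reports HSF-1 transcriptional activity via heat shock element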
# ARNT TACC3 PPI: disruptors of ARNT/TACC3 protein interaction, primary screen, biochemical, AlphaScreen, single concentration; Transforming acidic coiled-coil-containing protein 3 (Homo sapiens), Q9Y6A5; AlphaScreen His-ARNT PAS-B/GST-TACC3 binding, luminescence; TACC3 fragment carries E629A point mutation; inhibition, % at 9.99 µM; actives 0.66% (n = 390,000); AID 623870, 2012;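 active means mean inhibition of replicates at least 50% and at least half of replicates each reaching 50%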
# ARNT Alpha ctr-1: AlphaScreen signal interference compounds, dose response, artefact control for ARNT-TACC3 interaction inhibitor project, biochemical, luminescence, cherry-pick; shares compounds with ARNT TACC3 PPI; His-ARNT PASB-GST AlphaScreen artifact counter-screen; AC50, µM (top dose mostly 68 µM); actives 50% (n = 1,200); AID 651705, 2012;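 active means every separate test run was called active for a drop in luminescence, with AC50 within twice the top valid dose, actives reach about 71 µM in these data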
# ARNT Alpha ctr-2: AlphaScreen signal interference by compounds, dose response, artefact control for ARNT/TACC3 disruptor project, biochemical, dual-tagged ARNT, dry powder. shares compounds with ARNT TACC3 PPI. Dual-tagged His-ARNT PASB-GST AlphaScreen artifact counter-screen. AC50, µM. actives 70% (n = 45). AID 720564, 2013;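 active means luminescence drop, with half-maximal potency fitted within twice the sample's top valid dose, cut at about 70 µM in these data; inactive means the rest, including signal moving the wrong way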
# Hits are given with their value; - = inactive; . = no result shown.
SMILES,HIF act,HSP90 inh,HSF1 activator,HSF1 inh,ARNT TACC3 PPI,ARNT Alpha ctr-1,others
COC(=O)Cc1ccc(NC(=S)NCCO)cc1,-,-,-,-,-,.,
Cn1cccc1C(=O)Nc1nc(-c2ccccn2)cs1,-,-,-,-,63,20µM,
COc1ccc(CN(C)C[C@H]2OCCCC[C@@H](C)Oc3ccc(NC(=O)c4ccncc4)cc3C(=O)N([C@H](C)CO)C[C@H]2C)cc1,.,.,.,.,-,.,
O=S(=O)(N[C@@H]1CCCN(Cc2ccc(OCCO)cc2)C1)c1cccc2cccnc12,.,.,.,.,80,24µM,
C#CCOCCOCCOCCNc1nc(N2CCN(C(=O)C([C@@H](C)O)n3cc([C@@H](N)CCCCN)nn3)CC2)nc(N2CCN(C(=O)C([C@@H](C)O)n3cc([C@@H](N)CCCCN)nn3)CC2)n1 (stereo partly drawn),.,.,.,.,60,-,
COc1cccc(C(=O)Nc2ccc3c(c2)C(=O)N(C)C[C@@H](OC)[C@H](C)CN[C@@H](C)CO3)c1,.,.,.,.,-,.,
CCOc1ccc2c(c1)C(N(CCN1CCOCC1)C(=O)Nc1ccccc1)CC(C)(C)O2 (stereo not drawn),-,-,-,-,58,-,
O=C(CC(NCc1ccccn1)C(=O)O)Nc1ccccc1Cl (stereo not drawn),-,-,-,-,51,13µM,
COc1ccc(NC(=O)C2CCCO2)cc1 (stereo not drawn),-,-,-,-,-,.,
O=C(C1=NN[C@@H]2C(=O)N(c3cccc(F)c3)C(=O)[C@H]12)C(c1ccccc1)c1ccccc1,-,-,-,-,-,.,
Cc1ccccc1Nc1nnc(SCC(=O)NC(=O)NCc2ccco2)s1,-,-,-,-,62,-,
CCN(C(=O)c1cc2c(=O)n3cccc(C)c3nc2n1CCCOC)C1CCCCC1,-,-,-,-,-,.,
COc1ccc(O)c(/C=N/NC(=S)NCCc2ccccc2)c1,-,-,-,-,-,.,
CSCCC(=O)Nc1nc(-c2ccccn2)cs1,.,-,.,.,58,71µM,
NS(=O)(=O)c1ccc(NC(=O)CNC(=O)c2ccc3c(c2)OCO3)cc1,.,.,.,.,-,.,
CC1(C(=O)Nc2nc3ccccc3s2)CC1(Br)Br (stereo not drawn),-,-,-,-,-,.,
CN1c2ccc(-c3cccc(F)c3)cc2[C@H]2[C@H](CCN2C(=O)C2CC2)[C@@H]1CO,.,.,.,.,-,.,
CN(C)C(=O)C[C@H]1CC[C@@H](NC(=O)c2ccc(F)cc2)[C@H](CO)O1,.,.,.,.,-,.,
c1ccc(-c2nnc(SCc3nc4ccccc4[nH]3)n2Cc2ccco2)nc1,-,-,-,-,61,-,
Nc1nc(-c2ccccn2)nc(N)c1Cc1ccc(Cl)cc1Cl,15,-,-,-,57,26µM,ARNT Alpha ctr-2=12
COC(=O)C1CCN(CC(=O)Nc2ccccc2Sc2ccccc2)CC1,-,-,-,-,-,.,
C[C@@H]1CN([C@@H](C)CO)C(=O)c2cc(NC(=O)CCCN(C)C)ccc2O[C@@H]1CN(C)Cc1ccc(C(=O)O)cc1,.,.,.,.,-,.,
CN(C)CCCNc1cc(O)c2ncccc2c1,.,.,.,.,64,6.2µM,
Oc1cc(NCc2ccc(F)cc2)cc2cccnc12,.,.,.,.,60,30µM,
CC(=O)N1CN(Cc2ccccn2)Cc2c1sc1c2CCCC1,-,-,-,-,71,-,
SMILES,HIF act,HSP90 inh,HSF1 activator,HSF1 inh,ARNT TACC3 PPI,ARNT Alpha ctr-1,others
N[C@H]1CC[C@@H](CCn2cc(-c3ccccn3)nn2)O[C@H]1CO,.,.,.,.,75,6µM,
N=c1c(S(=O)(=O)c2ccc(Br)cc2)cc2c(=O)n3ccccc3nc2n1Cc1ccco1,-,-,-,-,-,.,
C(=N\Nc1ncnc2nc[nH]c12)/c1cccs1,-,-,-,-,51,-,
COC(=O)C[C@@H]1CC[C@@H](NS(=O)(=O)c2ccc(OC)cc2)[C@H](CO)O1,.,.,.,.,58,-,
CN1c2ccc(C3=CCCCC3)cc2[C@H]2[C@H](CCN2C(=O)Cc2ccccn2)[C@@H]1CO,.,.,.,.,-,.,
COc1ccc(CC(=O)NNC(=O)c2ccccc2)cc1OC,.,.,.,.,-,.,
COc1ccc(C(=O)Cc2nnc(C)s2)c(OC)c1,-,-,-,-,77.2,-,
Cc1ccccc1NC(=S)N(Cc1ccccn1)Cc1ccccc1Cl,-,-,-,-,-,.,
CS(=O)(=O)c1ccccc1-c1nnc(NC(=O)c2ccc3ncsc3c2)o1,-,.,-,-,50,-,
Cc1cc(C)n(S(=O)(=O)c2ccc(F)cc2)n1,-,-,-,-,-,.,
C[C@@H]1CN([C@H](C)CO)C(=O)c2cc(-c3ccccc3)cnc2O[C@H]1CN(C)C(=O)C1CCCCC1,.,.,.,.,-,.,
Cc1nn2c(nc1=O)NNC2(C)C(C)(C)C (stereo not drawn),-,-,-,-,64,-,
CNc1nc(-c2ccccc2)nnc1C(F)(F)F,-,-,-,-,-,.,
C[C@H]1CN([C@@H](C)CO)C(=O)c2cc(NC(=O)Cc3ccccc3)ccc2O[C@@H]1CN(C)S(=O)(=O)c1ccc(Cl)cc1,.,.,.,.,-,.,
O=C(CSc1ccc(-c2ccccn2)nn1)N1CCCC1,-,-,-,-,85,48µM,ARNT Alpha ctr-2=23
COc1cc(CNCc2ccccn2)ccc1OCc1cccc(Cl)c1,-,-,-,-,53,-,
O=C(Nc1ccc(C(=O)Oc2ccccc2)c(O)c1)c1ccccc1,-,-,-,-,.,.,
O=C(CNCc1ccccn1)Nc1cc(C(F)(F)F)ccc1N1CCOCC1,-,-,-,-,58,-,
O=C(CN1CC(=O)Oc2ccccc21)NCc1ccco1,-,-,-,-,61,19µM,
O=C(O)c1c[nH]c(=O)c2ccccc12,-,-,-,-,-,.,

# Screening results as filed in PubChem BioAssay.
